Rows were chosen to be rich in hits. Some 2.6% of all compounds tested hit in one or more screens of this group.
TWEAK Fn14 block: inhibitors of TWEAK-Fn14 signaling, primary screen, luciferase reporter cells, uHTS. inhibition, % at 10 µM. hit rate 2% among 360,000. TWEAK-stimulated Fn14 reporter cells, luciferase luminescence, 8 h; in the data active means inhibition above about 50%
EWS-Fli block: EWS/Fli-driven NR0B1 reporter inhibitors, primary screen, A673 cells, NR0B1 luciferase, luminescence, MLPCN library | viability-normalised | inhibition, % at 12.6 µM | hit rate 0.67% among 350,000;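 active means mean inhibition of at least 50% after viability correction, with every replicate also passing that limit; inconclusive means mean reaches 50% but only one of two replicates passes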;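 further: firefly luciferase signal divided by Alamar Blue viability fluorescence both relative to DMSO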
TROY signal inh: inhibitors of TROY-driven NF-kB signaling, primary screen, Q293 LMP1-TROYcd cells, NF-kB luciferase, uHTS | inhibition, % at 10 µM | hit rate 0.98% among 360,000 | AID 1347056, 2019 | Q293 LMP1-TROYcd NF-kB luciferase reporter, 4 h;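 active means compounds whose plate-normalised and pattern-corrected inhibition of the luciferase reporter signal at the single screening dose is 50% or more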
LGR2 antag: inhibitors of bursicon-induced LGR2 CRE-luciferase signal, primary screen, cell-based, HEK293, CRE-luciferase reporter, bursicon stimulation | bursicon-stimulated, 4 h | hit rate 0.35% among 380,000 | Drosophila bursicon receptor LGR2 (rickets) | inhibition, % at 9.99 µM | AID 720647, 2013;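 active means drop in luminescence signal, shown as inhibition above about 50% in the replicate tests, limit read from the data, passing the limit was not always enough; inconclusive means probably only some replicates passing the limit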;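 further: agonist challenge used bursicon conditioned medium at about half maximal strength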
EBV LMP1 NFkB: EBV LMP1-driven NF-kappaB luciferase reporter inhibitors, primary screen, cell-based, luminescence, single point | hit rate 0.69% among 350,000 | inhibition, % at 12.5 µM | AID 504558, 2011 | LMP1-induced NF-kappaB luciferase reporter cells; in the data active means inhibition above about 41%; inconclusive means no clear call, values can overlap the other calls;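 further: 0% = neutral control wells and 100% = reference inhibitor control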
Active calls of the source: *; ? = inconclusive; . = not tested or not shown.

SMILES	TWEAK Fn14 block	EWS-Fli block	TROY signal inh	LGR2 antag	EBV LMP1 NFkB
CC(C)(C)C(=O)Nc1cc2nn(-c3ccccc3)nc2cc1Cl	108.2*	.	90.7*	.	75.3*
CCCCN1C(=O)c2ccc(C(=O)Nc3ccc(C)c(S(=O)(=O)N(C)C)c3)cc2C1=O	91.0*	.	54.7*	?	10.8
COc1ccc(S(=O)(=O)Nc2ccc3c(c2)C(=O)N([C@H](C)CO)C[C@H](C)[C@H](CN(C)C(=O)Nc2cccc4ccccc24)OCCCC[C@@H](C)O3)cc1	.	3.7	.	8.5	.
N#C/C(=N\Nc1cccc(C(F)(F)F)c1)C(=O)c1csc(-c2cccnc2)n1	-16.3	11.7	66.2*	11.8	-2.3
Cc1ccnc2nc(C(=O)Nc3nc4ccccc4s3)nn12	67.3*	-19.5	-45.6	17.6	9.8
COc1ccc(S(=O)(=O)Nc2ccc3c(c2)C(=O)N([C@@H](C)CO)C[C@@H](C)[C@@H](CN(C)Cc2ccc(C(=O)Nc4ccccc4N)cc2)O3)cc1	.	49.3	.	12.5	.
O=C([C@@H]1[C@@H](CO)[C@@H]2Cn3c(ccc(-c4ccccc4F)c3=O)[C@H]1N2C(=O)C1CC1)N1CCCCC1	.	-0.1	.	-11.7	.
COCC(=O)Nc1ccc2c(c1)C(=O)N(C)C[C@@H](OC)[C@H](C)CN(Cc1ccccc1F)[C@@H](C)CO2	.	8.5	.	4.7	.
CC(C)Cc1cc(C(=O)Nc2cccc(O)c2)no1	64.9*	-38.6	22.2	41.4	-1.7
Cc1ccc(NC(=O)C2COc3ccccc3O2)cc1 (configuration not stated)	51.2*	-105.5	-44.6	-13.0	-12.7
N#Cc1cccc(-c2ccc(C3[C@@H]4CN(C(=O)C5CCOCC5)C[C@H]3N4)cc2)c1 (some centres not stated)	.	-5.1	.	16.7	.
CCOC(=O)c1cnc(Nc2nc3ccccc3o2)nc1C	93.5*	.	56.1*	82.2*	64.9*
CO[C@@H]1CN(C)C(=O)c2cc(NC(=O)Nc3cccc(Cl)c3)ccc2OC[C@@H](C)N(C)C[C@H]1C	.	-4.3	.	-5.3	.
O=C(Nc1ccc(OC(F)F)cc1)Nc1cccc(C(F)(F)F)c1	58.6*	.	46.4	.	29.0
CCOC(=O)c1ccc(NC(=S)P(=O)(c2ccccc2)c2ccccc2)cc1	71.4*	10.9	-13.0	9.0	19.3
COc1ccccc1-c1nnc(Sc2nc([N+](=O)[O-])nn2C)o1	84.1*	.	30.8	30.9	57.4*
CCC(Oc1ccccc1OC)C(=O)Nc1ccc2c(c1)OCCO2 (configuration not stated)	59.4*	2.9	29.4	8.9	0.1
Cc1ccc(-c2cc3c(N=O)c4ccccc4c-3n[nH]2)cc1	102.9*	79.8*	88.1*	94.5*	63.1*
COc1ccc2[nH]c(C)c(CCN3C(=O)OC(C)(C)C3(C)O)c2c1 (configuration not stated)	6.8	-4.3	-5.3	-13.4	90.1*
O=c1c2ccccc2nc(/C=C/c2ccc(O)cc2)n1CCc1ccccc1	66.1*	.	6.2	17.2	-5.1
CC(=O)NC1C(OCc2cccc(Br)c2)OC(COC(C)=O)C(OC(C)=O)C1OC(C)=O (configuration not stated)	-12.9	7.6	7.8	28.2	8.9
CC1CC(C)(C)Nc2ccc(N=O)cc21 (configuration not stated)	80.4*	36.5	35.4	1.6	20.7
CC1(Cc2cccc(F)c2)C(=O)Nc2ccc(-c3cccnc3)cc21 (configuration not stated)	78.8*	-5.8	40.6	19.2	.
CC[C@]12c3[nH]c4cc(CCC(=O)N(C)C)ccc4c3CCN1C(=O)[C@@H](CC(=O)NCC13CC4CC(CC(C4)C1)C3)C[C@@H]2C(=O)N1CCN(C(=O)c2ccco2)CC1	95.8*	19.1	-2.3	-11.0	12.1
CCOC(=O)c1ccc(NC(C)=O)c([N+](=O)[O-])c1	58.9*	-6.8	68.8*	-6.5	-5.3
SMILES	TWEAK Fn14 block	EWS-Fli block	TROY signal inh	LGR2 antag	EBV LMP1 NFkB
Cc1ccc(Cl)cc1N1CCN(C(=O)c2noc(C(C)C)c2[N+](=O)[O-])CC1	-10.8	56.2*	-4.8	9.1	-7.6
CCN(CC)CCNC(=O)c1ccc(NC(=O)c2cn(-c3ccc(F)cc3)nc2-c2cccc(OC)c2)cc1	-70.3	58.6*	-33.7	1.9	-9.8
COc1ccc(N2CCN(C(=O)CCS(=O)(=O)c3ccc4c(c3)NC(=O)C(C)S4)CC2)cc1 (configuration not stated)	-0.8	-3.1	-9.9	7.9	-2.7
C[C@H](CO)N1C[C@H](C)[C@@H](CN(C)Cc2ccc(Oc3ccccc3)cc2)Oc2ccc(NC(=O)Nc3ccccc3)cc2CC1=O	.	24.6	.	1.1	.
CC1=CC2C(C(O)CC3(C)C2CC(C)C32OCOC23COCO3)C2(C)C/C(=C\O)C(=O)C=C12 (configuration not stated)	108.6*	40.0	83.4*	79.9*	-0.8
CC1(c2ccccc2)NC(=O)N(CC(=O)NCCC2=CCCCC2)C1=O (configuration not stated)	2.5	.	56.5*	.	-11.3
O=C1CC(c2ccccc2)=NO1	3.7	-4.2	-9.6	-2.5	-0.5
CCN=C1S/C(=C\c2ccc(O)c(OCC)c2)C(=O)N1CC	-17.7	3.8	-1.0	-18.9	-5.8
CC(=O)N1CCN(C(=O)c2[nH]c(C(F)(F)F)nc2-c2ccccc2)CC1	13.3	7.6	12.2	.	.
O=C(Nc1ccc(F)cc1)N1C[C@@H]2[C@H](c3ccccc31)[C@@H](CO)N2C(=O)c1cccnc1	.	-12.6	.	12.9	.
Cc1ccc(S(=O)(=O)N(C)C[C@@H]2Oc3ccc(NC(=O)CCCN(C)C)cc3C(=O)N([C@@H](C)CO)C[C@@H]2C)cc1	.	12.0	.	14.8	.
COc1cc(/C=C/[N+](=O)[O-])ccc1OC(=O)c1cc2ccccc2oc1=O	19.6	12.5	52.7*	.	15.2
Cc1ccc(S(=O)(=O)N(C)C[C@H]2Oc3ccc(NS(C)(=O)=O)cc3C(=O)N([C@@H](C)CO)C[C@@H]2C)cc1	.	-1.3	.	-4.5	.
Cc1cc(=O)oc2cc(OCC(=O)Nc3nccs3)ccc12	38.4	.	-33.2	-38.9	-17.2
CS(=O)(=O)N1CCN(c2ccc([N+](=O)[O-])c(NCc3ccccc3)c2)CC1	75.4*	.	.	.	4.8
CCCCCCCCCCOC(=O)Cn1c(COc2ccccc2OC)[n+](C)c2ccccc21	67.4*	57.1*	61.2*	54.2*	32.8
CC(=O)NC1Sc2ccccc2N=C1c1ccccc1 (configuration not stated)	53.0*	.	.	-49.4	-27.5
O=C([C@H]1[C@H](CO)[C@H]2Cn3c(ccc(C4=CCCC4)c3=O)[C@H]2N1Cc1nccs1)N1CCOCC1	.	-2.2	.	10.8	.
O=[N+]([O-])c1ccc(N/N=C\c2cccn2-c2ccccc2)nc1	51.8*	.	-30.0	-8.6	6.9
O=C(NCC[C@H]1CC[C@@H](NS(=O)(=O)c2ccc(Cl)cc2)[C@@H](CO)O1)Nc1ccc(F)cc1	.	-8.2	.	8.5	.
COc1ccc(N=C2S/C(=C\c3ccc(OC(C)C(=O)O)c(OC)c3)C(=O)N2CCc2c[nH]c3ccccc23)cc1 (configuration not stated)	38.9	9.0	54.3*	12.6	0.0
COc1cc(/C=C2/SC(=Nc3ccc(O)cc3)NC2=O)ccc1O	60.3*	54.3*	40.1	-19.8	9.1
OC[C@@H]1[C@@H](c2ccc(Cl)cc2)C(c2cccc(Cl)c2)=NN1c1ccccc1	62.1*	-3.1	-0.1	-3.9	-2.2
NC1=NC(=O)/C(=C/c2cc(Br)c(O)c(Br)c2)S1	2.3	12.7	-5.7	-6.9	6.4
Cc1noc(C)c1S(=O)(=O)N(C)C[C@@H]1Oc2ccc(NS(=O)(=O)c3ccccc3)cc2CC(=O)N([C@@H](C)CO)C[C@H]1C	.	-4.9	.	15.9	.
Cc1cc(C)n(-c2nc(N(c3ccccc3)c3ccccc3)nc(-n3nc(C)cc3C)n2)n1	106.1*	.	9.8	.	15.9
Cc1ccc(S(=O)(=O)c2cc3ccccc3oc2=Nc2ccc3c(c2)OCO3)cc1	-28.9	.	-20.8	.	1.9

Screens deposited in PubChem by several laboratories.
